Experimental data published in PubChem BioAssay.
The source made the active and inactive calls.

Assays:
[1] = E. coli DRC41 culture turbidity changes, primary screen, E. coli filamentation inducer project, strain DRC41, OD650, 48 h (AID 1152);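 also: E. coli MC1000 strain DRC41 lacking acrAB efflux pump and sulA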; conditions: E. coli DRC41 (acrAB sulA), higher = more signal, called active from +8 up or from −8 down
[2] = small-molecule binders of probe aLefty1, primary screen, biochemical, small-molecule microarray, 635/667 nm fluorescence (AID 1153); conditions: higher = more signal;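 also: score merges spot fluorescence with signal-to-noise ratio from the scanned slide images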
[3] = PSAC antagonists in infected red cells, primary screen, cell-based, P. falciparum Indochina, OD700, 1 h (AID 1154); conditions: P. falciparum Indochina infected RBC osmotic lysis, higher = more signal, called active from +8 up or from −8 down
[4] = PSAC antagonists in infected red cells, primary screen, cell-based, P. falciparum Indochina, OD700, 2 h (AID 1155);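 also: lysis reports solute entry through the parasite surface anion channel PSAC; channel blockers reduce lysis of infected cells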; conditions: P. falciparum Indochina infected erythrocytes, osmotic lysis OD700; higher = more signal, called active from +8 up or from −8 down
[5] = osmotic lysis modulators in infected erythrocytes, primary screen, PSAC antagonist project, cell-based, P. falciparum Indochina, OD700, 3 h (AID 1156); conditions: higher = more signal, called active from +8 up or from −8 down
[6] = PSAC antagonists in infected red cells, primary screen, cell-based, P. falciparum Indochina, OD700, 18 h (AID 1157); conditions: P. falciparum Indochina infected erythrocytes, osmotic lysis OD700, 18 h; higher = more signal, called active from +8 up or from −8 down
[7] = modulators of S6 phosphorylation in cells, primary screen, cell-based, A549, cytoblot, luminescence, serum-stimulated (AID 1158); conditions: A549 phospho-S6 cytoblot, 5 h, higher = more signal;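 also: serum-stimulated A549 lung adenocarcinoma cells; signal is phosphorylated S6 detected by cytoblot immunostaining with HRP secondary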
[8] = target: NADPH oxidase 2 (Homo sapiens) (UniProt P04839); test: NOX2-dependent H2O2 signal modulators, primary screen, NOX inhibitor project, cell-based, HEK293-NOX2, PMA-stimulated, Amplex Red fluorescence (AID 1159); conditions: 45 min, higher = more signal, called active from +8 up or from −8 down; also: test concentration not given here
[9] = target: NADPH oxidase 4 (Homo sapiens) (UniProt Q9NPH5); test: NOX4-dependent H2O2 signal modulators, primary screen, NOX inhibitor project, cell-based, HEK293-NOX4, tetracycline-induced, Amplex Red fluorescence (AID 1160); conditions: 45 min, higher = more signal, called active from +8 up or from −8 down
[10] = target: NADPH oxidase 5 (Homo sapiens) (UniProt Q96PH1); test: NOX5-dependent H2O2 signal modulators, primary screen, NOX inhibitor project, cell-based, HEK293-NOX5, Amplex Red fluorescence (AID 1161); conditions: HEK293-NOX5, ionomycin, 45 min, higher = more signal
[11] = A549 cell viability effects, profiling panel, calcein-AM fluorescence, 48 h, basal (AID 1162); conditions: higher = more signal; also: test concentration not given here
[12] = adipocyte viability effects, profiling panel, cell-based, 3T3-L1 adipocytes, calcein-AM fluorescence, 48 h, basal (AID 1163); conditions: 3T3-L1 adipocytes viability, higher = more signal; also: test concentration not given here
[13] = HepG2 cell viability effects, profiling panel, calcein-AM fluorescence, 48 h, basal (AID 1164); conditions: higher = more signal; also: test concentration not given here
[14] = MM1S cell viability effects, profiling panel, calcein-AM fluorescence, 48 h, basal (AID 1165); conditions: higher = more signal;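 also: viability of MM1S multiple myeloma cells under basal unstimulated conditions; test concentration not given here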
[15] = basal RPMI8226 viability, no added stimulus, profiling panel, cell-based, calcein-AM fluorescence, 48 h, PK04 Diversity Set (AID 1166); conditions: RPMI8226 myeloma viability, higher = more signal;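 also: cells grown under basal conditions without added stimulus; test concentration not given here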
[16] = basal HepG2 mitochondrial membrane potential changes, profiling panel, cell-based, JC-1 fluorescence, 24 h, 100 nL compound (AID 1167); conditions: higher = more signal; also: test concentration not given here
[17] = basal 3T3-L1 adipocyte mitochondrial potential changes, profiling panel, cell-based, JC-1 fluorescence, 3T3-L1 adipocytes, 24 h, 100 nL compound (AID 1168); conditions: JC-1 mitochondrial fluorescence, higher = more signal, called active from +8 up or from −8 down; also: test concentration not given here
[18] = basal RPMI8226 mitochondrial membrane potential changes, profiling panel, cell-based, JC-1 fluorescence, 24 h, 100 nL compound (AID 1169); conditions: RPMI8226 myeloma, JC-1 mitochondrial potential fluorescence, higher = more signal; also: test concentration not given here
[19] = basal MM1S mitochondrial membrane potential changes, profiling panel, cell-based, JC-1 fluorescence, 24 h, 100 nL compound (AID 1170); conditions: higher = more signal; also: test concentration not given here
[20] = A549 lung cancer cell viability effects, profiling panel, resazurin fluorescence, 24 h, PK04 Diversity Set (AID 1171); conditions: higher = more signal, called active from +8 up or from −8 down; also: test concentration not given here

Sequence of NADPH oxidase 5 (Homo sapiens) (Q96PH1 whole entry, looked up): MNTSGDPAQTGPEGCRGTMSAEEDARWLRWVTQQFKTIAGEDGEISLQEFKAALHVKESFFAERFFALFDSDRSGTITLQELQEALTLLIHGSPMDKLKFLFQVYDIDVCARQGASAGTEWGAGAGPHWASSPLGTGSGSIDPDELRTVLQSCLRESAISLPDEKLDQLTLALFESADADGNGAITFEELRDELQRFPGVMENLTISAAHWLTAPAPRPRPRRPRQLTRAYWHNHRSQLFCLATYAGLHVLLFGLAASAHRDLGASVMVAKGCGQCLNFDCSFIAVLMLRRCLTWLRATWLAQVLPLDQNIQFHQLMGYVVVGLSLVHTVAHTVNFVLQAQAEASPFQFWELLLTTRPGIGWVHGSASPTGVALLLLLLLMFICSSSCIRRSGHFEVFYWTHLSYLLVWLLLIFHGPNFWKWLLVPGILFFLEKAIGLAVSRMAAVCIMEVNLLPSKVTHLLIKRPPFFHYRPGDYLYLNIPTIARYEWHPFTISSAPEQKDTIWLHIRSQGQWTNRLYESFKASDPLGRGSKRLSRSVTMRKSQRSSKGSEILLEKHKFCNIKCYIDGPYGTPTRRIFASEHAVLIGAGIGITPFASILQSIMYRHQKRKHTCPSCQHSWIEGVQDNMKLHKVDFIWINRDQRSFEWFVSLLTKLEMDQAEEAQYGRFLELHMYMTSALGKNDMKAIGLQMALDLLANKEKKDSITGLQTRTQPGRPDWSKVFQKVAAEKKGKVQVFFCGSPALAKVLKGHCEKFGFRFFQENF
Sequence of NADPH oxidase 4 (Homo sapiens) (Q9NPH5 whole entry, looked up): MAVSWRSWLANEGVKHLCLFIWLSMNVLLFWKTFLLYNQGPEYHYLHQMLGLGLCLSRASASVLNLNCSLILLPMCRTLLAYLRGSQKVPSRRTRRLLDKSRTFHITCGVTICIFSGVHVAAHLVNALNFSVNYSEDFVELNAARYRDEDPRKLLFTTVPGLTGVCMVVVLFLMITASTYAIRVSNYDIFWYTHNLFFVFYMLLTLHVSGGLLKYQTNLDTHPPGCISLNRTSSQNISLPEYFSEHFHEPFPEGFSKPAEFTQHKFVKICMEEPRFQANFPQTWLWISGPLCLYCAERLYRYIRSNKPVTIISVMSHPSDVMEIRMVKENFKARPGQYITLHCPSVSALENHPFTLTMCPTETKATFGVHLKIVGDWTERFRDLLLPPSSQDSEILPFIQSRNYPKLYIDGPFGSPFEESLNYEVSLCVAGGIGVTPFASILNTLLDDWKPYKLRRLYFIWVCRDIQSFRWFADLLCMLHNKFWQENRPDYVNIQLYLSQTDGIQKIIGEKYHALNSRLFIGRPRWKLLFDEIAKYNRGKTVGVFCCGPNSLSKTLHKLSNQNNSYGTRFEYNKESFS
Sequence of NADPH oxidase 2 (Homo sapiens) (P04839 whole entry, looked up): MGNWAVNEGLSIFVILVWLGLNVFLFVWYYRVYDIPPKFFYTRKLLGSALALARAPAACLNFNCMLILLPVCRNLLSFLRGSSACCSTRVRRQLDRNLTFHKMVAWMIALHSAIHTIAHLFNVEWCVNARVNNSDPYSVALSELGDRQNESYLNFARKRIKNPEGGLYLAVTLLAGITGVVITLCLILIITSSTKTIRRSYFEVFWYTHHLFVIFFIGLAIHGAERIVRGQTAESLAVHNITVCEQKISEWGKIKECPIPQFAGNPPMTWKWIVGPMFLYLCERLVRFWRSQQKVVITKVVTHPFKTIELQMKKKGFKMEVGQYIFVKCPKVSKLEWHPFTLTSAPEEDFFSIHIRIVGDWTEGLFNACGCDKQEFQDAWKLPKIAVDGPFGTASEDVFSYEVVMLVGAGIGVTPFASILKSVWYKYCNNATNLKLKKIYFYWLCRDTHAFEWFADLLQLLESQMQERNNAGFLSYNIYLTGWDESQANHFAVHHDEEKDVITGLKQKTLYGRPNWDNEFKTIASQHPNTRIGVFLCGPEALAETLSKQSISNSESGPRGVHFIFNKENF

| Structure (SMILES) | z-score [1] | composite z-score [2] | z-score [3] | z-score [4] | z-score [5] | z-score [6] | z-score [7] | z-score [8] | z-score [9] | z-score [10] | z-score [11] | z-score [12] | z-score [13] | z-score [14] | z-score [15] | z-score [16] | z-score [17] | z-score [18] | z-score [19] | z-score [20] |
| --- | --- | --- | --- | --- | --- | --- | --- | --- | --- | --- | --- | --- | --- | --- | --- | --- | --- | --- | --- | --- |
| CO[C@H]1COC(=O)[C@H](C)COC(=O)CC=C[C@@H](C)[C@H](OC)COC(=O)CC=C[C@@H]1C | 0.738 (inactive) | -0.196 | -0.654 (inactive) | -0.285 (inactive) | -0.654 (inactive) | -0.188 (inactive) | 0.648 | -0.347 (inactive) | 0.0281 (inactive) | 0.625 | 0.593 | -0.101 | 0.968 | 0.191 | -0.0736 | 0.69 | 0.0241 (inactive) | 0.405 | 0.601 | 0.239 (inactive) |
| COC(=O)C1(C)C=C2C(=C(c3ccccc3)C(=O)C2C)CN1 (stereo not given) | -1.47 (inactive) | 0.22 | 0.585 (inactive) | 0.196 (inactive) | 0.745 (inactive) | 0.543 (inactive) | -0.387 | 0.512 (inactive) | -2.49 (inactive) | -2.34 | -1.3 | -0.492 | -1.26 | -0.671 | -1.49 | -1.68 | -2.71 (inactive) | 0.2 | -0.933 | -0.72 (inactive) |
| COCCOC(=O)N1C(=O)[C@@]2(c3ccccc31)[C@H](C(N)=O)[C@H]1C(=O)O[C@H](c3ccccc3)[C@H](c3ccccc3)N1[C@@H]2c1ccccc1OCCO | 0.582 (inactive) | 0.144 | 3.59 (inactive) | 1.14 (inactive) | -0.0776 (inactive) | 1.2 (inactive) | 0.404 | 1.56 (inactive) | 1.43 (inactive) | 0.483 | -0.421 | 1.59 | -1.42 | -3.2 | -4.53 | -0.728 | 0.633 (inactive) | -1.1 | -0.0748 | -1.54 (inactive) |
| CO[C@H]1O[C@H](CO)[C@@H](OC(=O)Nc2ccc3c(c2)OCO3)[C@H](OC(=O)Nc2ccccc2-c2ccccc2)[C@@H]1OC(=O)Nc1ccccc1-c1ccccc1 | 0.181 (inactive) | 0.298 | 2.44 (inactive) | 1.7 (inactive) | 0.433 (inactive) | 1.14 (inactive) | -0.0879 | 2.75 (inactive) | -0.0563 (inactive) | -0.303 | -0.89 | -0.0426 | -0.251 | -0.624 | -0.775 | -0.121 | 1.34 (inactive) | -1.11 | 0.481 | -1 (inactive) |
| COC(=O)[C@]1(CO)N=C(c2ccc(OCCCO)cc2)O[C@@H]1c1ccccc1N=[N+]=[N-] | 0.248 (inactive) | 0.191 | 18.3 (active) | 2.32 (inactive) | 1.49 (inactive) | 0.742 (inactive) | -0.315 | -0.502 (inactive) | 0.0857 (inactive) | -0.514 | -0.0196 | 0.909 | 0.45 | 0.512 | -0.172 | -0.177 | -0.464 (inactive) | 0.392 | -0.471 | -0.276 (inactive) |
| CCCC[C@@H]1C[C@H]1[C@@H](NS(=O)(=O)c1cccc2cccnc12)c1ccc(-c2ccccc2)cc1 | -1.29 (inactive) | 0.0217 | 1.58 (inactive) | 0.985 (inactive) | 0.336 (inactive) | 0.764 (inactive) | -0.464 | 0.0564 (inactive) | -1.29 (inactive) | 1.21 | -1.11 | -1.08 | -0.0369 | 0.252 | 0.0748 | -1.13 | -0.43 (inactive) | -0.214 | -1.49 | 0.239 (inactive) |
| Cc1ccc(S[C@]2(C(=O)NCC(F)(F)F)CC(=O)N(Cc3ccccc3Cl)[C@@H]2c2ccc(CO)cc2I)cc1 | 0.973 (inactive) | 0.051 | 5.02 (inactive) | 0.898 (inactive) | 0.276 (inactive) | 0.524 (inactive) | -0.35 | 0.861 (inactive) | -1.67 (inactive) | 0.799 | -1.08 | -0.798 | 0.995 | -2.24 | -2.67 | 0.627 | -0.541 (inactive) | -0.566 | -1.18 | 0.318 (inactive) |
| [N-]=[N+]=NCc1ccccc1C[C@]1(C(=O)NCc2ccccc2)N=C(c2ccc(OCCCO)cc2)O[C@H]1c1ccccc1N=[N+]=[N-] | 0.0901 (inactive) | -0.7 | 30.6 (active) | 30.6 (active) | 2.72 (inactive) | 3.32 (inactive) | -0.275 | -0.349 (inactive) | -0.15 (inactive) | -1.66 | -0.71 | 0.0331 | -1.03 | -2.98 | -4.24 | 0.504 | -0.249 (inactive) | -1.17 | -1.5 | -0.883 (inactive) |
| CC(C)CON=C1C[C@@H](O)[C@@H](O)[C@@H]2[C@@H]3C(=O)N(Cc4ccccc4)C(=O)[C@@H]3CC[C@@H]12 | 0.102 (inactive) | 0.148 | 0.252 (inactive) | 0.227 (inactive) | 0.65 (inactive) | -0.0378 (inactive) | 0.524 | 1.39 (inactive) | 0.387 (inactive) | -0.0393 | -0.785 | 0.449 | -0.946 | 0.479 | -0.129 | 0.173 | -0.272 (inactive) | -0.313 | -0.659 | 0.676 (inactive) |
